Each structure is given as a SMILES string. Active and inactive are the calls of the source. The calls were made as follows: active = hit-call score of the fitted dose curve at least 0.9, where 1 is the maximum; inactive = score below 0.9.

Read-out in this experiment: Monokine induced gamma interferon (MIG), CXCL9 (gene 4283)
Briefly: BSK_3C_MIG: BioMAP Diversity Plus: 3C Assay for Monokine induced gamma interferon (MIG) Biomarker Activity (AID 2283021).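 As to AC50: MIG protein level measured by immunoassay in the treated endothelial cultures.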 The conditions noted are these: primary human endothelial cells (HUVEC); actives raise or lower the signal. The method, then: BSK_3C is a cell-based, multiplexed-readout assay that uses umbilical vein endothelium, a human vascular primary cell, with measurements taken at 24 hours after chemical dosing in a 96-well plate.BSK_3C_MIG is an assay component measured in the BSK_3C assay. It measures MIG antibody related to regulation of gene expression using ELISA technology.Data from the assay component BSK_3C_MIG was analyzed into 1 assay endpoint. This assay endpoint, BSK_3C_MIG, was analyzed with bidirectional fitting relative to DMSO as the negative control and baseline of activity. Using a type of binding reporter, gain or loss-of-signal activity can be used to understand changes in the signaling as they relate to the gene CXCL9. Furthermore, this assay endpoint can be referred to as a primary readout, because this assay has produced multiple assay endpoints where this one serves a signaling function. To generalize the intended target to other relatable targets, this assay endpoint is annotated to the cytokine intended target family, where the subfamily is chemotactic factor.
The levels of cell surface (or secreted, indicated by the prefix "s") biomarker endpoints were measured by ELISA. Overt cytotoxicity to cells in confluent adherent cultures (all systems other than the BT system) was assessed by measuring total protein levels using sulforhodamine B (SRB) staining in parallel cultures at the time of biomarker measurements, indicated as SRB endpoints. For proliferation assays for adherent cell types, individual cell types are cultured at sub-confluence and relative cell numbers quantified by SRB staining at time points optimized for each system (48 h: 3C and CASM3C systems; 72 h: BT and HDF3CGF systems; 96 h: SAg system). SRB was performed by staining cells with 0.1% SRB after fixation with 10% TCA and reading wells at 560 nm.Viability and proliferation of PBMC (T cells) was quantified by Alamar Blue reduction for the SAg and BT systems. For PBMC viability (referred to as PBMC Cytotoxicity within the assay endpoint names), cells were plated (75,000/well in a 96-well plate) and then chemical samples added for 1 h before addition of activators, SEB and TSST-1 (20 ng/mL final concentration each). Cells were incubated for 90 h. Then, Alamar Blue (20 uL/well) (Invitrogen, Cat DAL1100) was added for 6 h, and the plates were read with a fluorescence microplate reader at 546/580 nm (excitation/emission). For PBMC proliferation, cells were plated and activated as above but incubated for only 16 h prior to addition of Alamar Blue. Plates were read after 6 h.
`CCc1ccc(O)c(C(C)(C)C)c1`: the AC50 was 36 µM (active). With `NC(=O)N1c2ccccc2C=Cc2ccccc21`, the outcome was inactive. Still for that read-out and setting: then `CCCCCOC(C)=O`, with “inactive”; and `FC(F)(F)C(F)(F)C(F)(F)C(F)(F)C(F)(F)C(F)(F)I`, with “inactive”.

In the case of `OCc1ccccc1`, the result was inactive. Same read-out and setting: then `O=S(=O)(O)CCC(F)(F)C(F)(F)C(F)(F)C(F)(F)C(F)(F)C(F)(F)F`, with “inactive”; and `CCCCN1C(=O)[C@@H]([C@H](O)C2CCCCC2)NC(=O)C12CCN(Cc1ccc(Oc3ccc(C(=O)O)cc3)cc1)CC2`, with “inactive”. Take `O=S1(=O)CCCO1`: the result was inactive.

Take `CCCCOC(=O)c1ccccc1`: the outcome was inactive. With `CCCCCCCCCC`, the outcome was inactive. Still for that read-out and setting: then `CCCCC(CC)C(=O)OCCOCCOCCOC(=O)C(CC)CCCC` (stereo not given), with “inactive”; and `C[C@]12C=CC(=O)C=C1CC[C@H]1[C@@H]3C[C@@H](O)[C@](O)(C(=O)CO)[C@@]3(C)C[C@H](O)[C@@]12F`, with “inactive”; and `O=C(NO)C1(NS(=O)(=O)c2ccc(Oc3ccc(F)cc3)cc2)CCOCC1`, with “inactive”.

With `CCCCCCCCN(C)C`, the outcome was inactive. On the same count and under the same terms, then `CC(C)CC(C)O` (stereo not given), with “inactive”. On to `NC(N)=O`, for which the outcome was inactive.

Take `CCCCCCCC1CCC(=O)O1` (stereo not given): the result was inactive. For the compound `Cc1nccn1-c1ccc(Sc2cccc(C3(C(N)=O)CCOCC3)c2)cc1`, the outcome was inactive. On the same count and under the same terms, then `COCc1nnc(-c2ccc[n+]([O-])c2)n1-c1c(Cl)c(Cl)cc2[nH]c(=O)c(=O)[nH]c12`, with “inactive”; and `Cc1cccc(O)c1C`, with “inactive”; and `O=S(=O)(O)c1ccc(N=Nc2c(O)ccc3cc(S(=O)(=O)O)ccc23)cc1`, with “inactive”. For the compound `COS(C)(=O)=O`, the outcome was inactive. The same measure, in the same setting: in the case of `Cc1ccc(S(=O)(=O)NC(=O)NN2CCCCCC2)cc1` it was “inactive”; in that of `CNC(C)=O`, “inactive”; in that of `c1ccc2cc3ccccc3cc2c1`, “inactive”. Consider `FC(F)C(F)(F)COCC1CO1` (stereo not given), for which the outcome was inactive. Same read-out and setting: in the case of `Cn1c(=O)c2[nH]cnc2n(C)c1=O` it was “inactive”. The same measure, in the same setting: then `NCC(F)(F)C(F)(F)C(F)(F)C(F)(F)F`, with “inactive”.

Consider `OCCNCCO`, for which the outcome was inactive. Turning to `CCCOc1ccc(S(=O)(=O)N2CCN(CC)CC2)cc1-c1nc2c(CC)n(Cc3ccccn3)nc2c(=O)[nH]1`, the outcome was inactive.

For the compound `COc1cc(C(C)C)c2c(c1)S(=O)(=O)N(COc1cc(=O)n3cccc(OCCN4CCCCC4)c3n1)C2=O`, the result was inactive. As to `C[C@@H](Oc1ccc(CNC(=O)c2cccnc2Oc2ccc3c(c2)OCO3)c(F)c1)C(=O)O`, the result was inactive.

On to `CCCCCCCCCCCCCCO`, for which the AC50 is 30.7 µM (active). Turning to `C[Si](C)(C)C(F)(F)C(F)(F)C(F)(F)F`, the outcome was inactive. `OCCC(F)(F)C(F)(F)C(F)(F)C(F)(F)F`: the result was inactive.

Regarding `NC(=O)NN=Cc1ccc([N+](=O)[O-])o1`, the outcome was inactive. In the case of `CC(C)c1nnc2ccc(-c3ocnc3-c3cc(F)ccc3F)cn12`, the outcome was inactive. Still for that read-out and setting: in the case of `OC[C@H]1O[C@@H]2O[C@H]3[C@H](O)[C@@H](O)[C@@H](O[C@H]4[C@H](O)[C@@H](O)[C@@H](O[C@H]5[C@H](O)[C@@H](O)[C@@H](O[C@H]6[C@H](O)[C@@H](O)[C@@H](O[C@H]7[C@H](O)[C@@H](O)[C@@H](O[C@H]1[C@H](O)[C@H]2O)O[C@@H]7CO)O[C@@H]6CO)O[C@@H]5CO)O[C@@H]4CO)O[C@@H]3CO` it was “inactive”; in that of `c1ccc(C(O[C@@H]2CCCN(CCc3ccc4c(c3)OCO4)C2)c2ccccc2)cc1`, “inactive”. For `CC1(C)C(=O)N(Cl)C(=O)N1Cl`, the outcome was inactive.

Values taken from PubChem BioAssay (EPA / NIEHS).
